Experimental data as given in the supplement of paper PMC9694430.
Counter-ions that a name gives are not always drawn.

Each molecule was assayed on LOC_OS01G57100-cb003 (assay: thermal shift delta Tm vs DMSO control; higher = stronger stabilization (binding)). Details: 12.5 µM; protein concentration 2 µM.
How it was run: (§1)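 Heating from 25°C to 95°C at 0.05°C/s, fluorescence was recorded for 19.5 μl wells of 2 μM E. coli-expressed, purified rice kinase domain in 100 mM potassium phosphate pH 7.5, 150 mM NaCl, 10% glycerol and 5 × SYPRO Orange with compound in DMSO. Boltzmann fits gave melting temperatures for this differential scanning fluorimetry assay. The shift reported is the mean of three replicates against the DMSO-only protein.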
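Further: purified Escherichia coli-expressed rice kinase domain construct.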

SMILES | thermal shift delta Tm [°C]
COc1cc2ncnc(Oc3ccc(CC(=O)Nc4cnn(C(C)C)c4)cc3)c2cc1OC | 0.71
CN1C(=O)[C@@H](NC(=O)c2n[nH]c(Cc3ccccc3)n2)COc2ccccc21 | 0.85
N[C@@H]1CCCN(c2c(/C=C3\SC(=O)NC3=O)cccc2-c2ccccc2)C1 | 0.49
Cc1cc(C(C)Nc2ccccc2)c2nc(N3CCOCC3)cc(=O)n2c1 (stereo unspecified) | 0.23
CC#CC(=O)N1CC[C@@H](n2c(=O)n(-c3ccc(Oc4ccccc4)cc3)c3c(N)ncnc32)C1 [ONO-4059 (GS-4059) hydrochloride] | 0.49
COc1cc(OC)c(C=C2C(=O)Nc3ccccc32)c(OC)c1 | 1.44
O=C(Nc1cnn2ccc(N3CCC[C@@H]3c3cc(F)ccc3F)nc12)N1CC[C@H](O)C1 [Larotrectinib (LOXO-101) sulfate] | 1.19
C[C@H](NC(=O)/C(C#N)=C/c1cccc(Br)n1)c1ccccc1 | 2.09
Nc1nccc(Oc2ccc3c(C(=O)Nc4cccc(C(F)(F)F)c4)cccc3c2)n1 | 1.31
Oc1cccc(-c2nc(N3CCOCC3)c3oc4ncccc4c3n2)c1 | 1.36
O=C(c1ccc(Nc2nccc(-c3cc4ccccc4s3)n2)cc1)N1CCC(N2CCCC2)CC1 [IKK-16 (IKK Inhibitor VII)] | 0.94
Cc1cc(C(=O)NOCCO)c(Nc2ccc(I)cc2F)n(C)c1=O | 1.03
c1nc2c(NC3CCCCC3)nc(Nc3ccc(N4CCOCC4)cc3)nc2[nH]1 [Reversine] | 0.27
CC#CC(=O)N1CCC[C@H]1c1nc(-c2ccc(C(=O)Nc3ccccn3)cc2)c2c(N)nccn12 [Acalabrutinib (ACP-196)] | 0.82
CN1CCN(c2nc(C3=C(c4c[nH]c5ccccc45)C(=O)NC3=O)c3ccccc3n2)CC1 [Sotrastaurin] | 2.03
Cc1ccc(-n2nc(C(C)(C)C)cc2NC(=O)NCc2cc(F)ccc2Oc2ccc3c(cnn3CCO)c2)cc1 [Pexmetinib (ARRY-614)] | 1.23
Cc1cc(F)c(Nc2ncnc3cc(OCc4ccccc4)ccc23)cc1O | 1.8
C[C@@H]1COC(Nc2ccc3ncnc(Nc4ccc(OCc5nccs5)c(Cl)c4)c3c2)=N1 [Varlitinib] | 1.92
CCCCNc1ncc2c(-c3ccc(CN4CCN(C)CC4)cc3)cn([C@H]3CC[C@H](O)CC3)c2n1 | 3.5

SMILES | thermal shift delta Tm [°C]
CCC(=O)Nc1cccc(Oc2nc(Nc3ccc(N4CCN(C)CC4)cc3OC)ncc2Cl)c1 | 0.87
CC(C)(CCCCCC(O)CCCCCC(C)(C)C(=O)O)C(=O)O | -0.51
Cc1c(Cn2c(C)nc3c(C(=O)O)cc(N4CCOCC4)cc32)cccc1C(F)(F)F | 1.01
Cc1ccc(-n2nc(C(C)(C)C)cc2NC(=O)Nc2ccc(OCCN3CCOCC3)c3ccccc23)cc1 [Doramapimod (BIRB 796)] | 1.19
O=S(=O)(NCCNC/C=C/c1ccc(Br)cc1)c1cccc2cnccc12 | 1.34
CN1CCN(c2ccc(-c3ccncc3-c3cc(F)c(O)c(F)c3)cc2)CC1 | 0.87
C=CC(=O)N[C@H]1CCOC[C@H]1Nc1ncc2cc(-c3c(Cl)c(OC)cc(OC)c3Cl)ccc2n1 | 2.49
Cc1cc(Nc2cc(N)ncn2)c(=O)n2c1C(=O)NC21CCCCC1 | 1.68
O=C1NC(=O)C(c2ccccc2[N+](=O)[O-])=C1Nc1ccc(O)c(Cl)c1 | 2.1
Cc1ccccc1CN1C2=NCCN2C(=O)C2=C1CCN(Cc1ccccc1)C2 [TIC10 Analogue] | 1.53
CCNC(=O)Nc1ccc(-c2nc3c(c(N4CCOC[C@@H]4C)n2)CCN(C2COC2)C3)cc1 | 1.02
CC[C@@H]1C(=O)N(C)c2cnc(Nc3ccc(C(=O)NC4CCN(C)CC4)cc3OC)nc2N1C1CCCC1 | 0.75
Nc1nc(N)c2nc(-c3cccc(O)c3)c(-c3cccc(O)c3)nc2n1 | 2.01
CCc1cnn2c(NCc3ccc[n+]([O-])c3)cc(N3CCCC[C@H]3CCO)nc12 | 1.62
COc1ccc(CC(=O)Nc2nc3c(s2)CCc2ccccc2-3)cc1OC | 2.6
CCn1c(N)c(C(=O)NC)c(=O)c2ccc(C#CC(C)(O)COC)nc21 (stereo unspecified) | 0.95
Oc1c(F)cc(-c2cnccc2-c2ccc(N3CCOCC3)cc2)cc1F | 1.14
CCN(CC)CCNC(=O)c1c(C)[nH]c(/C=C2\C(=O)Nc3ccc(F)cc32)c1C [Sunitinib] | -0.24
CC(C)(C#N)c1ccc(N2C(=O)OCc3cnc4ccc(-c5cnc6ccccc6c5)cc4c32)cc1 | 1.9

These molecules were tested on LOC_OS01G60330-cb001 in the same assay as above. Details: 12.5 µM; protein concentration 2 µM.
How it was run: as §1

SMILES | thermal shift delta Tm [°C]
COc1cc2ncnc(Oc3ccc(CC(=O)Nc4cnn(C(C)C)c4)cc3)c2cc1OC | 0.05
CN1C(=O)[C@@H](NC(=O)c2n[nH]c(Cc3ccccc3)n2)COc2ccccc21 | 0.1
N[C@@H]1CCCN(c2c(/C=C3\SC(=O)NC3=O)cccc2-c2ccccc2)C1 | -0.07
Cc1cc(C(C)Nc2ccccc2)c2nc(N3CCOCC3)cc(=O)n2c1 (stereo unspecified) | 1.22
CC#CC(=O)N1CC[C@@H](n2c(=O)n(-c3ccc(Oc4ccccc4)cc3)c3c(N)ncnc32)C1 [ONO-4059 (GS-4059) hydrochloride] | 0.71
COc1cc(OC)c(C=C2C(=O)Nc3ccccc32)c(OC)c1 | 0.76
O=C(Nc1cnn2ccc(N3CCC[C@@H]3c3cc(F)ccc3F)nc12)N1CC[C@H](O)C1 [Larotrectinib (LOXO-101) sulfate] | 0.93
C[C@H](NC(=O)/C(C#N)=C/c1cccc(Br)n1)c1ccccc1 | 0.03
Nc1nccc(Oc2ccc3c(C(=O)Nc4cccc(C(F)(F)F)c4)cccc3c2)n1 | 1.99
Oc1cccc(-c2nc(N3CCOCC3)c3oc4ncccc4c3n2)c1 | 1.6
O=C(c1ccc(Nc2nccc(-c3cc4ccccc4s3)n2)cc1)N1CCC(N2CCCC2)CC1 [IKK-16 (IKK Inhibitor VII)] | 12.6
Cc1cc(C(=O)NOCCO)c(Nc2ccc(I)cc2F)n(C)c1=O | 0.4
c1nc2c(NC3CCCCC3)nc(Nc3ccc(N4CCOCC4)cc3)nc2[nH]1 [Reversine] | 11.7
CC#CC(=O)N1CCC[C@H]1c1nc(-c2ccc(C(=O)Nc3ccccn3)cc2)c2c(N)nccn12 [Acalabrutinib (ACP-196)] | 0.94
CN1CCN(c2nc(C3=C(c4c[nH]c5ccccc45)C(=O)NC3=O)c3ccccc3n2)CC1 [Sotrastaurin] | 0.97
Cc1ccc(-n2nc(C(C)(C)C)cc2NC(=O)NCc2cc(F)ccc2Oc2ccc3c(cnn3CCO)c2)cc1 [Pexmetinib (ARRY-614)] | 2
Cc1cc(F)c(Nc2ncnc3cc(OCc4ccccc4)ccc23)cc1O | 0.94
C[C@@H]1COC(Nc2ccc3ncnc(Nc4ccc(OCc5nccs5)c(Cl)c4)c3c2)=N1 [Varlitinib] | 1.09
CCCCNc1ncc2c(-c3ccc(CN4CCN(C)CC4)cc3)cn([C@H]3CC[C@H](O)CC3)c2n1 | 14.9

SMILES | thermal shift delta Tm [°C]
CCC(=O)Nc1cccc(Oc2nc(Nc3ccc(N4CCN(C)CC4)cc3OC)ncc2Cl)c1 | 1.08
CC(C)(CCCCCC(O)CCCCCC(C)(C)C(=O)O)C(=O)O | 1.18
Cc1c(Cn2c(C)nc3c(C(=O)O)cc(N4CCOCC4)cc32)cccc1C(F)(F)F | 0.83
Cc1ccc(-n2nc(C(C)(C)C)cc2NC(=O)Nc2ccc(OCCN3CCOCC3)c3ccccc23)cc1 [Doramapimod (BIRB 796)] | 1.27
O=S(=O)(NCCNC/C=C/c1ccc(Br)cc1)c1cccc2cnccc12 | 0.45
CN1CCN(c2ccc(-c3ccncc3-c3cc(F)c(O)c(F)c3)cc2)CC1 | 1.02
C=CC(=O)N[C@H]1CCOC[C@H]1Nc1ncc2cc(-c3c(Cl)c(OC)cc(OC)c3Cl)ccc2n1 | -0.43
Cc1cc(Nc2cc(N)ncn2)c(=O)n2c1C(=O)NC21CCCCC1 | 0.51
O=C1NC(=O)C(c2ccccc2[N+](=O)[O-])=C1Nc1ccc(O)c(Cl)c1 | 0.17
Cc1ccccc1CN1C2=NCCN2C(=O)C2=C1CCN(Cc1ccccc1)C2 [TIC10 Analogue] | 0.24
CCNC(=O)Nc1ccc(-c2nc3c(c(N4CCOC[C@@H]4C)n2)CCN(C2COC2)C3)cc1 | 0.52
CC[C@@H]1C(=O)N(C)c2cnc(Nc3ccc(C(=O)NC4CCN(C)CC4)cc3OC)nc2N1C1CCCC1 | 2.55
Nc1nc(N)c2nc(-c3cccc(O)c3)c(-c3cccc(O)c3)nc2n1 | 3.89
CCc1cnn2c(NCc3ccc[n+]([O-])c3)cc(N3CCCC[C@H]3CCO)nc12 | 1.64
COc1ccc(CC(=O)Nc2nc3c(s2)CCc2ccccc2-3)cc1OC | 0.9
CCn1c(N)c(C(=O)NC)c(=O)c2ccc(C#CC(C)(O)COC)nc21 (stereo unspecified) | 1.02
Oc1c(F)cc(-c2cnccc2-c2ccc(N3CCOCC3)cc2)cc1F | 1.01
CCN(CC)CCNC(=O)c1c(C)[nH]c(/C=C2\C(=O)Nc3ccc(F)cc32)c1C [Sunitinib] | 9.23
CC(C)(C#N)c1ccc(N2C(=O)OCc3cnc4ccc(-c5cnc6ccccc6c5)cc4c32)cc1 | 0.57
